Test results taken from PubChem BioAssay AID1508600 (Functional Genomics Laboratory (NCATS/FGL), 2020).
Screen size: about 53,000 sequences; about 3,700 (7%) were called active. This excerpt belongs to a sample that is enriched for actives. A number with no mark means an inactive call.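 Rule for the calls: active = gene knockdowns whose robust z-score for IL-1 alpha signal is at least 2 or at most -2, so actives lie on both sides; inactive = the rest.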

assay: Components of the Cytosolic LPS Sensing Pathway: Gene Identification via Genome-wide siRNA Screen; details: RAW264.7 macrophages, IL-1a HTRF, actives lie on both sides, screened at 100 nM (by protocol), cells primed 5 h with Pam3CSK4 first;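 note: robust z of the log signal after scaling to non-targeting control siRNA wells of the plate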
Summary of the method: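 RAW264.7; siRNA 100 nM final, RNAiMAX, 48h 37 degrees C; Pam3CSK4 5 h; LipidA + TransIT-TKO 24 h; IL-1a HTRF; CellTiter-Glo viability; robust z vs negative-control median.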

| Sequence | z-score |
| --- | --- |
| CGACAUUUUACUAAGAGAUTT against Idnk | -0.895 |
| GGCCCAUUACUUGUUGACUTT against Fanci | 0.378 |
| CCUUAGGUCUAAGUAAUCUTT against Dnase1l1 | 2.3 (active) |
| GGUUAAGUUCCUCUGGAACTT against Pnliprp2 | -0.0719 |
| GGCUUUCCCAAAGACUUCUTT against Col11a2 | 0.518 |
| GCCUUGAACUAUGCAUAGATT against Eno2 | 1.7 |
| GGAACCCAUCUCUCAAGCATT against Atp5g1 | 0.563 |
| GGCUUGACUGCUAUUUUAGTT against Csn1s1 | 0.711 |
| GGCGGCACAAAUUGUUUUUTT against Gimap9 | -2.03 (active) |
| GGAACCUAACAGAGAAACATT against Prpsap2 | -0.166 |
| GGUCCUUUUUUCAACCAGCTT against Sh3gl1 | -0.259 |
| GGCCUGGAGGACUUUAUAATT against Cyp2a4 | -1.13 |
| GGAGGUUGGGAUGAAUUAUTT against Rab6b | 4.26 (active) |
| GCGAAUUGGAACAGCUGACTT against Sh3glb1 | -0.982 |
| GGAAAAGAAAAUCGAGACCTT against Ubap2l | 0.776 |
| GGACGACAUGAUUUUCGAGTT against Atp1b1 | -0.399 |
| CGGUGAUCGUCAUUUUAUUTT against Ap4m1 | 2.47 (active) |
| GGGCUACAGCAUGUAUGAGTT against Zc3h4 | 0.814 |
| CCUAUGGUGCUCUUAUAAATT against Dpp6 | -0.178 |
| AUGCUUUUUGGAGCCAUAUTT against Olfr307 | 3.07 (active) |
| GGACAUUCUUUAAGAAGAUTT against Tjp3 | -0.584 |
| GCCCUGUUUACACCUCUGATT against Sec23a | -1.38 |

| Sequence | z-score |
| --- | --- |
| GGUUGUAACUUGUAAGGCATT against Rnf144b | 0.123 |
| GCCAAGCAUAAUCUAAUGATT against Prpf4b | 0.851 |
| GGACUACCGAACAAGAGAATT against Zfp318 | 0.241 |
| CCAGUACAGAUGUGUUAAATT against N4bp2l2 | 1.68 |
| GCUGAUCGCUUUGAUUCGATT against Fkbp11 | -0.495 |
| GGUUCAGAUGUCUGAUAAATT against Mrm3 | 1.43 |
| GGCAGGAUAUGUAUUCUGATT against Tmem121b | 1.15 |
| GAGCAUAGAAACCAUGCACTT against Acot2 | -0.621 |
| GGAUUAUGCAAGUUACAUUTT against Nsf | -0.63 |
| GGACAAGAAUUGGAACAAATT against Zfp84 | 1.43 |
| GGAAGAACUAGAGUCAUAUTT against Eps8l1 | -0.0721 |
| CGAGAAUACCAAACUCGUGTT against Usp17ld | -0.255 |
| GGUUCUGUCUUUUACUUUCTT against Olfr1496 | 0.232 |
| CCUAAUGGAAGGGAAGCCATT against Cox19 | -2.06 (active) |
| GGCCACAGGAAGUCAGUUATT against Gsk3b | -1.23 |
| GGCUCUGUGACCAAGAUUUTT against Rtca | -1.48 |
| GGAGUUCAAAGAUGCAAUUTT against Zfyve27 | 2.33 (active) |
| CCUGUAUACUAUCACUUGUTT against Casp8 | 0.103 |
| CGAAGAAUGACGAUGAUAUTT against Ppp4r3a | -2.41 (active) |
| GCGGUUCUAAGGAUACCGATT against Txndc17 | 2.52 (active) |
| CCAGGUGUACCUUACGUUGTT against Eif4ebp2 | 1.05 |
| GGAAAUGUCUUAUGAUAACTT against Col5a1 | 0.194 |

| Sequence | z-score |
| --- | --- |
| GCUGAAACUAACAUUUGAUTT against Anxa3 | 0.146 |
| GGUAACUUUGAACUGAUCCTT against 1700030J22Rik | -1.17 |
| GCUACUGUGUCGGUCACAUTT against Olfr514 | 0.753 |
| GCAACUUACUUGAUCUGAATT against Ap2b1 | -0.292 |
| GCCUUACUGACUCGUGUCCTT against Ccp110 | -2.33 (active) |
| GCUUUUCAUACCUGUUUCCTT against 9930111J21Rik2 | -0.227 |
| GGAGAUUGGCUUCCAGAAATT against Slc38a7 | 0.494 |
| GGUAACAAAUGCUGUUUUATT against Cul1 | 0.459 |
| GAUGUUCUUUGUCCACAUGTT against Olfr666 | -0.325 |
| CGAAGAUAAUUAUGGAGCCTT against Fat4 | 0.548 |
| GGCCAGUCAAGGUUGGAUUTT against Gpr152 | -0.32 |
| GGUCCAGCAUUUGAAAUUATT against Moap1 | 0.291 |
| GGACGAGUGCCUGUUUUCATT against Med8 | 4.09 (active) |
| GGAACAAGGAAGUUAAGGATT against Olfr1044 | 0.251 |
| GGAGUGUAUGCAGAAGUUUTT against Dnajc24 | 1.49 |
| GGCAAAUAUUUCCAAGUACTT against Cpq | -1.57 |
| GGUAUACAUGCUUCUCUCUTT against Olfr610 | -0.569 |
| GGAGAAGUUUAGUGAAGAATT against Rmdn2 | -2.48 (active) |
| CGUUGUAUGCUAGUACUGATT against Olfr1501 | -1.17 |
| GGAACCACUGCUAGCCAGATT against Serpinb6a | 0.491 |
| GCCCUUCGUGAUGAAGAAUTT against B4galt3 | 0.829 |
| GGAAGGAAAUGUGUGAAAUTT against 4930555G01Rik | -0.194 |

| Sequence | z-score |
| --- | --- |
| CCAUUAAAAACCCAGAGGATT against Lyve1 | 0.0705 |
| GGGAGGUGUCUUUACGUCUTT against Neto1 | -0.773 |
| GCACUGGAAAAUUUCUAAUTT against Vmn2r7 | -0.0531 |
| CCUCCAGGAUUAUCGUGAUTT against Dnajc6 | -1.22 |
| GGACAUACAAAUCUUCAUUTT against Mta2 | 0.886 |
| CCCAUCCAAGAUUUGAUUUTT against 2310002L09Rik | 1.89 |
| GGACUGAUAUCAUUUCUGATT against Flacc1 | -1 |
| GGAAGAGGCUAUUGCAUCGTT against Atrnl1 | -0.768 |
| GGUAUUCGUGGAGUGGAGATT against Pdcd2l | 0.0458 |
| CCAUUAACGUAAAUUCUGUTT against Ankrd13c | -0.971 |
| GGUGAAGAGUGAUUUUAAUTT against Il10 | 1.03 |
| GGAAACUUGAUUAUUUAGGTT against Vrk2 | 0.915 |
| GCCGCUACUCUCCUCAAAATT against Card19 | -0.329 |
| CCAGAAGUGAUCGCCUCUUTT against Zfp300 | 1.16 |
| GGAUAUUCCCAAUUACAAGTT against Plxna3 | -0.469 |
| GCAGGUCACUUUCUAGAGATT against Srsf3 | -2.25 (active) |
| GGAUGAAGCCUUCAUCAGGTT against Adcy6 | 0.0162 |
| GCGCGACCUUCGAAUGUAATT against Rnf5 | -0.834 |
| GGAGCAAAAUUCACAGUCUTT against Bcl7a | -0.25 |
| GGAUCAAGGAGGAUUUCAATT against Tprg | 2.38 (active) |
| CGGAAGAAGUUAUUUAGAATT against 1700006J14Rik | 0.87 |
| GCUUGUUGCCUAGGACCUATT against Eif1ad | -1.14 |

| Sequence | z-score |
| --- | --- |
| CCUUUUUGCUGAAUGUGGATT against Aard | 0.798 |
| GGUGAAAACAAUGACUUUGTT against Zbtb44 | 0.256 |
| GGAUCUAUAAGGACUACAUTT against Bmp7 | 4.01 (active) |
| UAAGGCCAUCUAGUGGAGATT against C8g | -0.199 |
| GCUGAACGAUGACUAUCCCTT against Cryba4 | 2.2 (active) |
| GGACACAUGGUGUUGACCATT against Parp12 | 0.0379 |
| GGAUCAGGAAGGAUUCGGATT against Zfp84 | -1.01 |
| GGUGUUCUACUGUGCAUUATT against 9330132A10Rik | 0.578 |
| GGGACUGGAACAAUAGAGGTT against BC030500 | 0.626 |
| GGACAUAAUCAAAGACAUCTT against Ddc | 1.15 |
| GGCCAAACUAAUGUUUUUCTT against Prox2 | -0.594 |
| GGGCCCAUUUUCAGAAAUGTT against Tagln3 | 0.0546 |
| GAAGCAGAUACCAAAACAATT against Kir3dl1 | -3.02 (active) |
| GGACUGUACUAUGGCUCUCTT against Nt5m | 0.135 |
| CGUCUCCAUAGAUCUAGAUTT against Creb3 | -0.748 |
| CCAUUCCCGCAUCCAUGUGTT against Zfp672 | -2.23 (active) |
| GGACACUAUAAGAAAGGAATT against Fnta | 0.708 |
| GGAACUUCCCUAUAGUGAATT against Hdac3 | -1.52 |
| GGAUCUGAGCCUUAACAAGTT against Lpcat3 | 2.92 (active) |
| GGACUCUGUAGUUGAAGAUTT against Pogz | -0.882 |
